# Measurements from PubChem BioAssay AID372 (MTDP, 2006).
# About 770 (0.77%) of roughly 100,000 compounds were called active. Cut-off read from the data, not from the text of the source: active = inhibition above about 50%; inactive = the rest. Only a selection was taken, and actives are over-represented in it overall.
# Molecular target: Gag-Pol polyprotein (Human immunodeficiency virus type 1 group M subtype B (isolate HXB2)) (UniProt P04585)
# Assay: RNase H inhibition, HIV 1 Gag Pol polyprotein, FRET biochemical assay, screening (AID 372)
# Details: HIV-1 RT RNase H, FRET RNA/DNA substrate fluorescence; at 10 µM; hits give high values
row,SMILES,inhibition
1,COc1cc2ccccc2cc1C(=O)Nc1ccc2c(c1)C(=O)c1ccccc1C2=O,38% (inactive)
2,O=C(Nc1nc2ccc3ccccc3c2s1)c1cccc(Cl)c1,5% (inactive)
3,CCOc1ccc(C(=O)Nc2ccc(-c3nc4cc(C)ccc4o3)cc2)cc1Cl,12% (inactive)
4,O=C(Nc1ccc(Cl)c(-c2nc3ncccc3o2)c1)c1ccc(Cl)cc1Cl,6% (inactive)
5,Cc1cc(S(=O)(=O)Oc2ccc3ccccc3c2)c(Cl)cc1Cl,42% (inactive)
6,CC(=O)c1ccc(-n2c(C)ccc2C)cc1,0% (inactive)
7,COc1cc2ccccc2cc1C(=O)Nc1ccc(Br)cc1F,18% (inactive)
8,O=C(CN1C(=O)/C(=C/c2ccccc2Cl)SC1=S)Nc1nccs1,14% (inactive)
9,COc1ccc(NC(=O)CN(c2c(C)n(C)n(-c3ccccc3)c2=O)S(=O)(=O)c2ccccc2)cc1,4% (inactive)
10,O=C(/C=C/c1ccco1)Nc1ccc2nn(-c3ccc(Cl)cc3)nc2c1,50% (active)
11,O=C(O)CCC(=O)NNC(=O)c1ccncc1,10% (inactive)
12,COc1ccc(CN2CCN(C(=O)c3cccs3)CC2)c(OC)c1,5% (inactive)
13,COc1ccc(CCNC(=O)COc2ccccc2OC)cc1OC,1% (inactive)
14,CCN(CC)CCOc1c(C)cc(C)cc1Cl,52% (active)
15,O=C(Nc1ccc2oc(-c3cc(Br)ccc3Cl)nc2c1)c1ccc([N+](=O)[O-])o1,20% (inactive)
16,CCN(CC)c1ccc(C(NC(C)=O)NC(C)=O)cc1,0% (inactive)
17,N#C/C(=C/c1ccccc1OS(=O)(=O)c1ccccc1)c1ccc([N+](=O)[O-])cc1,16% (inactive)
18,COC(=O)C1=C(C(=O)OC)SC(=C2C(=S)C(C)(C)N(C(=O)/C=C/c3ccc(OC)c(OC)c3)c3ccc(OC)cc32)S1,53% (active)
19,O=C(N/N=C/c1ccc(F)cc1)c1ccc(Cl)c(Cl)c1,4% (inactive)
20,CCOC(=O)c1c(NC(C)=O)sc2c1CCN(C(=O)OCC)C2,9% (inactive)
21,O=C1NC(=O)N(c2ccccc2)C(=O)/C1=C\c1cccn1-c1ccc([N+](=O)[O-])cc1,22% (inactive)
22,O=c1c2c3c(sc2ncn1/N=C/c1ccc(Br)o1)CCCC3,25% (inactive)
23,O=C(CSc1nc2ccccc2s1)Nc1ccc(F)c(Cl)c1,23% (inactive)
24,Cc1ccc2oc(-c3ccc(C)c(NC(=O)c4cccc(Cl)c4Cl)c3)nc2c1,54% (active)
25,Cc1cc(C)c(NC(=O)COc2ccccc2[N+](=O)[O-])c(C)c1,5% (inactive)

row,SMILES,inhibition
1,O=C(CSc1nc2ccccc2s1)NNC(=S)Nc1ccc(Cl)cc1,65% (active)
2,COc1ccc(/C=C2\SC(=O)N(Cc3ccccc3)C2=O)cc1OC,44% (inactive)
3,Cc1cccc2c1[nH]c1nc(N/N=C\c3cccc(O)c3)nnc12,14% (inactive)
4,COc1ccc(OC)c(/C=N/NC(=O)CSc2nc3ccccc3n2C)c1,20% (inactive)
5,Clc1ccc(-c2nnc3ccc(N4CCOCC4)nn23)cc1,9% (inactive)
6,O=C(COC(=O)c1cc(-c2ccccc2)nc2ccc(Cl)cc12)c1ccc([N+](=O)[O-])cc1,4% (inactive)
7,Cc1cccc(N2C(=O)C(Cl)=C(Cl)C2=O)c1C,4% (inactive)
8,CC(CCC(=O)Nc1nc2ccccc2s1)CC(=O)Nc1nc2ccccc2s1 (stereo not given),15% (inactive)
9,Cc1cc2nn(-c3ccccc3)nc2cc1N,50% (active)
10,COc1cc(/C=C/c2nc3ccccc3c(=O)n2-c2ccccc2[N+](=O)[O-])ccc1O,35% (inactive)
11,CCOc1ccc(-c2nc3cc(NC(=S)NC(=O)c4ccccc4Br)ccc3o2)cc1,20% (inactive)
12,O=C1NC(=Nc2ccc(F)cc2)S/C1=C/c1cccc(Br)c1,40% (inactive)
13,COc1ccc(-c2csc(/C(C#N)=C/c3ccc(O)c(O)c3)n2)cc1OC,84% (active)
14,Cc1ccc(Sc2ccc(/C=C(\C#N)C(=O)NCc3ccccc3)o2)cc1,50% (active)
15,C=CCc1cccc2cc(C(=O)NNC(=O)CC#N)c(=O)oc12,54% (active)
16,Brc1cccc(-c2nc(-c3cccnc3)no2)c1,28% (inactive)
17,Cc1ccc(/C(O)=C2/C(=O)C(=O)N(c3ccccc3)C2c2ccc([N+](=O)[O-])cc2)cc1 (stereo not given),0% (inactive)
18,Clc1cccc(Cl)c1OCCN1CCCC1,56% (active)
19,S=C(NCCc1ccccn1)Nc1ccc(Cl)c(Cl)c1,59% (active)
20,CC1=NN(c2ccc(S(N)(=O)=O)cc2)C(=O)/C1=C\c1ccc(-c2ccc(C(=O)OC(C)C)cc2)o1,25% (inactive)
21,CCOC(=O)C1=C(C)N=c2s/c(=C\c3ccc(-c4ccc(Cl)cc4)o3)c(=O)n2C1c1ccc(SC)cc1 (stereo not given),0% (inactive)
22,O=C(Nc1ccc2oc(-c3ccc(I)cc3)nc2c1)c1ccc2c(c1)OCCO2,15% (inactive)
23,O=C(c1c(F)cccc1F)N1CCN(c2cc(N3CCCC3)c(F)cc2[N+](=O)[O-])CC1,11% (inactive)
24,O=C(Nc1ccc2nn(-c3ccc(Cl)cc3)nc2c1)c1ccc([N+](=O)[O-])cc1,31% (inactive)
25,O=C1N=c2ccc(Br)cc2=C1c1sc(=O)n(-c2cccc(Cl)c2)c1S,50% (active)

row,SMILES,inhibition
1,CCC(C)c1ccc(NC(=O)Cc2ccc(Cl)cc2)cc1 (stereo not given),10% (inactive)
2,CCOC(=O)c1sc(N/N=C/c2ccccc2C(F)(F)F)nc1C,15% (inactive)
3,O=C(Nc1ccc(-c2nc3ccc(NC(=O)c4ccccc4)cc3[nH]2)cc1)c1ccccc1,4% (inactive)
4,COc1ccc(C(=O)Nc2ccc(NC(C)=O)cc2)cc1[N+](=O)[O-],5% (inactive)
5,CN=C(Nc1ccc2c(c1)OCO2)SC1CC(=O)N(c2ccc(Cl)cc2)C1=O (stereo not given),12% (inactive)
6,Cc1ccc(C(=O)O)cc1NC(=O)C1CC=CCC1C(=O)O (stereo not given),10% (inactive)
7,Cc1cc(C)cc(OCCOc2cccc(/C=C3\SC(=S)NC3=O)c2)c1,45% (inactive)
8,CCC(OC(=O)CN1C(=O)C(=O)c2ccccc21)C(=O)Nc1ccc(S(N)(=O)=O)cc1 (stereo not given),12% (inactive)
9,O=C(COc1ccc2ccccc2c1)N/N=C\c1cc(O)c(O)c(Br)c1,73% (active)
10,COc1ccc(OCC(=O)Nc2cccc(-c3nc4ccccc4s3)c2)cc1,7% (inactive)
11,Cc1ccc([N+](=O)[O-])cc1/C=C1/C=C(c2ccccc2)OC1=O,57% (active)
12,COC(=O)C1=C(C)N(c2ccccc2F)C(=O)/C1=C\c1ccccc1F,5% (inactive)
13,O=C(N/N=C/c1ccccc1[N+](=O)[O-])c1cc(O)cc(O)c1,3% (inactive)
14,CCOc1ccc(C(=O)NC(=S)Nc2ccc(Cl)c(-c3nc4ccc(C)cc4o3)c2)cc1Cl,18% (inactive)
15,CN(C)c1nc(-c2ccccc2)c2cc(Cl)ccc2n1,13% (inactive)
16,N#CC(C#N)=Cc1cn(-c2ccccc2)nc1-c1cc2ccccc2oc1=O,56% (active)
17,CCOC(=O)c1cnn2c(C(F)(F)F)c3c(nc12)-c1ccccc1CC3,7% (inactive)
18,CC(=O)c1cccc(NC(=O)c2ccc(-c3ccccc3[N+](=O)[O-])o2)c1,13% (inactive)
19,COc1ccc2c(c1)-c1c(ssc1=S)C(C)(C)N2C(=O)/C=C/c1ccc(OC)c(OC)c1,27% (inactive)
20,COc1ccc(C(=O)CC(C(C)C)C(C=C(C)C)C(=O)c2ccc(OC)cc2)cc1 (stereo not given),29% (inactive)
21,Cc1cc2c(cc1Br)NC(=O)C2=O,27% (inactive)
22,N#C/C(=C\c1cccc([N+](=O)[O-])c1)c1nc(-c2cc3cc([N+](=O)[O-])ccc3oc2=O)cs1,7% (inactive)
23,COC(=O)c1ccccc1NC(=O)COc1ccc2ccccc2c1,38% (inactive)
24,COc1ccc(-n2nc3cc(C)c(NC(=O)COc4ccc([N+](=O)[O-])cc4)cc3n2)cc1,6% (inactive)
25,CCOc1ccccc1OCCCCOc1c(Cl)cc(C)cc1Cl,23% (inactive)

row,SMILES,inhibition
1,COc1ccc(C(NC(=O)C(C)C)c2ccc3cccnc3c2O)cc1OC (stereo not given),5% (inactive)
2,CCOc1ccc(N(CC(=O)NC(C)CC)S(=O)(=O)c2ccc(Br)cc2)cc1 (stereo not given),5% (inactive)
3,COc1cccc(NC(=O)Nc2nnc(-c3ccccc3I)s2)c1,0% (inactive)
4,CC(C)COc1ccc(/C=C2\SC(=S)NC2=O)cc1,22% (inactive)
5,O=C(/C=C/c1cccs1)c1ccc(C(=O)/C=C/c2cccs2)cc1,13% (inactive)
6,CC1=C(C(=O)OC2CCCC2)C(c2ccccc2Cl)NC(=O)N1C (stereo not given),5% (inactive)
7,O=C(COc1ccc(Cl)cc1Cl)Nc1ccc(-c2nc3ccccc3s2)c(O)c1,27% (inactive)
8,Cc1cc(OC(C)C)c2c(-c3ccccc3)cc(=O)oc2c1,50% (active)
9,CC(=O)c1ccc(NS(=O)(=O)c2cccc(S(=O)(=O)c3ccc(Cl)c(Cl)c3)c2)cc1,10% (inactive)
10,NNC(=O)CN1C(c2ccccc2)=Nc2ccc(Br)cc2C1c1ccccc1 (stereo not given),15% (inactive)
11,O=C(COc1ccc(Br)cc1Cl)Nc1ccccc1Cl,31% (inactive)
12,CCOc1cccc(N2C(=O)/C(=C/c3ccc(I)o3)C(=O)NC2=S)c1,39% (inactive)
13,COc1ccc2oc(=O)c(-c3nnc(Nc4cccc(C)c4)s3)cc2c1,50% (active)
14,CCOc1ccc(NC(=S)NC(=O)c2ccc(F)cc2)c([N+](=O)[O-])c1,7% (inactive)
15,O=C(Nc1ccc(Cl)c(Cl)c1)c1cccc2ccccc12,8% (inactive)
16,COc1cc(OC)cc(C(=O)Nc2ccc3oc(-c4ccc(Br)cc4)nc3c2)c1,27% (inactive)
17,Cc1ccc2cccc(OS(=O)(=O)c3ccc(Cl)cc3C)c2n1,43% (inactive)
18,O=C1C2C3C=CC(C3)C2C(=O)N1CNc1ccccc1 (stereo not given),6% (inactive)
19,Cc1ccc(N2C(=O)/C(=C/c3ccc(Cl)cc3)SC2=S)cc1C,5% (inactive)
20,Cc1cc(Cl)ccc1NC(=O)CN(c1cccc(Br)c1)S(C)(=O)=O,12% (inactive)
21,Cc1ccc([N+](=O)[O-])cc1-c1[nH]c(-c2ccc(C#N)cc2)nc1-c1ccccc1,57% (active)
22,COc1ccc(NC(=O)c2nn3c(C(F)(F)F)cc(-c4ccco4)nc3c2Cl)c(OC)c1,13% (inactive)
23,COc1cc(/C=C(\C#N)C(=O)Nc2ccc(F)cc2)c([N+](=O)[O-])cc1OC,3% (inactive)
24,c1ccc(Nc2nc(-c3ccccc3)[n+](-c3ccccc3)s2)cc1,30% (inactive)
25,c1ccc(CNc2nc(-c3ccccc3)cc(-c3ccccc3)n2)cc1,15% (inactive)
